# Measured values reported in PubChem BioAssay (EPA / NIEHS).
# Values joined by “and” are separate entries in the source; they are usually repeats but may differ in a detail not shown here. Equal values may be shown once. Records with an inconclusive call do not appear. Some structures have more than one record in an assay (separate samples or runs), and their calls can disagree. Active and inactive are the calls of the source. How the source made its calls: active means hit-call score of the fitted dose curve at least 0.9, where 1 is the maximum; inconclusive means response in the unintended direction; inactive means score below 0.9.
# How the values were obtained:
# [1] = ATG_XTT_Cytotoxicity: Cytotoxicity Assessment in the Attagene TRANS-FACTORIAL HepG2 Assay (AID 2283584);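 on AC50: cells exposed to compound for 24 h before reading; active means loss of viability signal versus DMSO baseline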
# Outline: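 HepG2 human liver cells, transiently transfected with multiple GAL4-UAS reporter units, were dosed and read at 24 h by XTT as cell number. Loss of signal was fitted relative to DMSO negative control baseline.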
# [2] = TOX21_p53_BLA_p2_viability: Viability Assessment in the Tox21 HCT-116 p53 Agonism Beta-lactamase Assay, Phase 2 (AID 2283591);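 further: compound exposure lasted 16 h at 37 °C; actives lower the ATP signal meaning cytotoxicity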
# Outline: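 HCT-116 p53-bla cells (4000/well) rested 5 h at 37C, then received compounds in DMSO (217-fold dilution) for 16 h at 37C, 5% CO2. After the CCF4 read, CellTiter-Glo was added; ATP luminescence was read after 30 min at room temperature.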
# [3] = target: Cellular tumor antigen p53 (Homo sapiens) (UniProt P04637); assay: TOX21_p53_BLA_p2_ratio: Tox21 HCT-116 p53 Agonism Beta-lactamase Assay, Ratio, Phase 2 (AID 2283592)
# Outline: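 HCT116 cells carrying a p53-responsive beta-lactamase reporter were plated, incubated 5 h at 37C, then dosed with compounds in DMSO (217-fold dilution) for 16 h. CCF4-AM substrate was added for 2 h at room temperature; the 460/530 nm emission ratio gave gain-of-signal activity relative to DMSO.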
# [4] = TOX21_p53_BLA_p3_viability: Viability Assessment in the Tox21 HCT-116 p53 Agonism Beta-lactamase Assay, Phase 3 (AID 2283593);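 further: cells exposed to compound for 16 h before reading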
# Outline: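 HCT-116 cells (4000/well) rested 5 h at 37C, then got DMSO compounds by pin tool (217-fold dilution) for 16 h at 37C, 5% CO2. After the bla read, CellTiter-Glo was added and luminescence read at 30 min, room temperature.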
# [5] = target: Cellular tumor antigen p53 (Homo sapiens) (UniProt P04637); assay: TOX21_p53_BLA_p3_ratio: Tox21 HCT-116 p53 Agonism Beta-lactamase Assay, Ratio, Phase 3 (AID 2283596)
# Outline: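 HCT116 p53-bla cells (4000/well) given compound in DMSO (217-fold dilution) after 5 h, incubated 16 h at 37C. CCF4-AM substrate 2 h at room temperature; 460/530 nm emission ratio, gain fitted against DMSO.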
# [6] = TOX21_p53_BLA_p4_viability: Viability Assessment in the Tox21 HCT-116 p53 Agonism Beta-lactamase Assay, Phase 4 (AID 2283597);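 further: hits lower the luminescence signal meaning cytotoxicity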
# Outline: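 HCT116 p53-bla cells (4000/well) rested 5 h at 37C, then received compounds in DMSO (217-fold dilution) for 16 h at 37C, 5% CO2. CellTiter-Glo was added after the CCF4-AM read, and luminescence was read after 30 min at room temperature.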
# [7] = target: Cellular tumor antigen p53 (Homo sapiens) (UniProt P04637); assay: TOX21_p53_BLA_p5_ratio: Tox21 HCT-116 p53 Agonism Beta-lactamase Assay, Ratio, Phase 5 (AID 2283599)
# Outline: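 HCT-116 cells carrying a p53-inducible beta-lactamase reporter were seeded at 4000 cells/well and dosed after 5 h with compound in DMSO (217-fold dilution). After 16 h at 37C, CCF4-AM substrate was added for 2 h, and the 460/530 nm emission ratio was scored as gain-of-signal versus DMSO.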
# [8] = TOX21_p53_BLA_p5_viability: Viability Assessment in the Tox21 HCT-116 p53 Agonism Beta-lactamase Assay, Phase 5 (AID 2283600)
# Outline: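 Cells were plated at 4000/well, rested 5 h at 37C, then given compounds in DMSO (217-fold dilution) for 16 h at 37C, 5% CO2. Following the CCF4-AM beta-lactamase read, CellTiter-Glo was added and luminescence was read after 30 min at room temperature.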
# Chain of Cellular tumor antigen p53 (Homo sapiens) (P04637 whole entry, looked up): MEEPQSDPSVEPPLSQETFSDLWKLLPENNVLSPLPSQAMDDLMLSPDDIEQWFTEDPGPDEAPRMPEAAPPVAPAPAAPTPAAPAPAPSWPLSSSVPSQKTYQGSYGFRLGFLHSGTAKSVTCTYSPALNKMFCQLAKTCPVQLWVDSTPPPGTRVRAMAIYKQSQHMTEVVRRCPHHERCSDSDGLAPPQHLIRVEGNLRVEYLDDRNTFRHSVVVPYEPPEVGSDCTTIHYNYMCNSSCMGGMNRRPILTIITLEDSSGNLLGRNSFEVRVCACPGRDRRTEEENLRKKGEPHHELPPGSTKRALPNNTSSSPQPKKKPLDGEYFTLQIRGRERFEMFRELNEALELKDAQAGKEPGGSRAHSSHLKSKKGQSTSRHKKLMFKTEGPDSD
smiles,measurement,setting,value
CCCCCCCCCCCCCCCC[n+]1ccccc1,AC50,[1],26.6 µM (active)
Cc1ccc2oc(=O)ccc2c1,outcome,[1],inactive
CCCCCC/C=C/C=O,outcome,[1],inactive
NC(=O)C1CO1 (stereo not drawn),outcome,[1],inactive
CCCCCCCCc1ccc(Nc2ccc(CCCCCCCC)cc2)cc1,outcome,[1],inactive
Cn1c(=O)[nH]c2ncn(C)c2c1=O,outcome,[1],inactive
C[Si](C)(C)O[Si](O)(O)O,outcome,[1],inactive
C=CC(=O)OCC(Br)CBr (stereo not drawn),outcome,[1],inactive
CCCCCCCC[N+](C)(CCCCCCCC)CCCCCCCC,AC50,[1],9.48 µM (active)
CCCCCCCCCCc1ccccc1,outcome,[1],inactive
C=C(C)C(=O)OCCOc1ccccc1,outcome,[1],inactive
CCOC(=O)N1CCC(=C2c3ccc(Cl)cc3CCc3cccnc32)CC1,AC50,[1],47.5 µM (active)
same,AC50,[2],69.7 µM (active) and 36.8 µM (active)
same,AC50,[3],36.5 µM (active) and 12.9 µM (active)
same,AC50,[4],79.9 µM (active)
same,outcome,[4],inactive
same,AC50,[5],43.3 µM (active) and 22.4 µM (active)
same,outcome,[6],inactive
same,AC50,[7],49.6 µM (active)
same,outcome,[7],inactive
same,AC50,[8],75.4 µM (active)
same,outcome,[8],inactive
C=C(C)CCO,outcome,[1],inactive
O=CC1CC1,outcome,[1],inactive
CC(=O)OC1C2(C)CCC(C2)C1(C)C (stereo not drawn),outcome,[1],inactive
C=CC(C)(CCC=C(C)C)OC(=O)CC(C)C (stereo not drawn),outcome,[1],inactive
CCCCCCCC/C=C\CCCCCCCC(=O)OCCO,outcome,[1],inactive
O=c1[nH]nc(-c2ccc([N+](=O)[O-])o2)o1,outcome,[1],inactive
same,outcome,[2],inactive
same,outcome,[3],inactive
same,outcome,[4],inactive
same,outcome,[5],inactive
same,outcome,[6],inactive
same,outcome,[7],inactive
same,outcome,[8],inactive
COC(=O)C1=C(C)NC(C)=C(C(=O)OCC(C)C)C1c1ccccc1[N+](=O)[O-] (stereo not drawn),outcome,[1],inactive
same,outcome,[2],inactive
same,AC50,[3],18.4 µM (active)
same,outcome,[4],inactive
same,AC50,[5],23 µM (active)
same,outcome,[5],inactive
same,outcome,[6],inactive
same,outcome,[8],inactive
